Source: PubChem BioAssay AID1159580 (chemical genetic matrix, 2015)
Out of some 5,500 compounds screened, about 2,000 (36%) were called active. About 18% were inconclusive and are not listed. Rule as the data show it: active = normalized growth mostly below about 0.91 (no sharp cut-off); inconclusive = no clear call, values can overlap the other calls; inactive = mostly above about 0.92. This is one part of the list.

Experiment: chemical genetic growth profiling, strain panel (AID 1159580);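 also: tested at 20 µM; growth read once vehicle control cultures reached saturation at 30 °C; 1 = growth at the plate median or of vehicle wells; lower values mean less growth of the strain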
Conditions: S. cerevisiae deletion strains, growth OD
[1] = locus YHR030C, strain SLT2, stronger effect = lower value
[2] = locus YHR079C, strain IRE1, stronger effect = lower value
[3] = locus YJL095W, strain BCK1, stronger effect = lower value
[4] = locus YJR066W, strain TOR1, stronger effect = lower value
[5] = locus YLR113W, strain HOG1, stronger effect = lower value
[6] = locus YNL183C, strain NPR1, stronger effect = lower value
[7] = locus YOR231W, strain MKK1, stronger effect = lower value
[8] = locus YPL256C, strain CLN2, stronger effect = lower value

Measured: normalized growth

CC(C)CC(NC(=O)CCN)C(=O)O (centres undefined)
inactive: [1] 0.976 | [2] 0.964 | [3] 0.974 | [4] 0.896 | [5] 0.986 | [6] 0.886 | [7] 0.993 | [8] 0.975

NCCCN=c1ccc2c3c1c(O)c1c(O)ccc(=O)c1c3[nH]n2CCNCCO
inactive: locus YAR019C, strain CDC15, stronger effect = lower value 0.984 | locus YBL105C, strain PKC1, stronger effect = lower value 0.977 | locus YBR135W, strain CKS1, stronger effect = lower value 0.986 | locus YBR136W, strain MEC1, stronger effect = lower value 0.97 | locus YBR160W, strain CDC28, stronger effect = lower value 0.982 | locus YDL017W, strain CDC7, stronger effect = lower value 0.976 | locus YDL028C, strain MPS1, stronger effect = lower value 0.976 | locus YDL101C, strain DUN1, stronger effect = lower value 0.969 | locus YDL108W, strain KIN28, stronger effect = lower value 0.978 | locus YDL132W, strain cdc53, stronger effect = lower value 0.979 | locus YDL214C, strain PRR2, stronger effect = lower value 0.993 | locus YDR052C, strain DBF4, stronger effect = lower value 0.976 | locus YDR054C, strain cdc34, stronger effect = lower value 0.974 | locus YDR226W, strain ADK1, stronger effect = lower value 0.984 | locus YDR477W, strain SNF1, stronger effect = lower value 0.977 | locus YER123W, strain YCK3, stronger effect = lower value 0.978 | locus YER133W, strain GLC7, stronger effect = lower value 0.977 | locus YFL009W, strain cdc4, stronger effect = lower value 0.982 | locus YFL029C, strain CAK1, stronger effect = lower value 0.986 | locus YFR003C, strain YPI1, stronger effect = lower value 0.973 | locus YFR019W, strain FAB1, stronger effect = lower value 0.948 | locus YFR028C, strain CDC14, stronger effect = lower value 0.981 | locus YGR040W, strain KSS1, stronger effect = lower value 0.977 | locus YGR052W, strain FMP48, stronger effect = lower value 0.984 | locus YGR092W, strain DBF2, stronger effect = lower value 0.688 | [1] 1.03 | [2] 1.01 | locus YHR082C, strain KSP1, stronger effect = lower value 1.05 | locus YHR205W, strain SCH9, stronger effect = lower value 0.916 | locus YIL147C, strain SLN1, stronger effect = lower value 0.969 | [3] 0.893 | locus YJL128C, strain PBS2, stronger effect = lower value 0.957 | locus YJL157C, strain FAR1, stronger effect = lower value 0.994 | locus YJR016C, strain ILV3, stronger effect = lower value 0.982 | locus YJR066W, strain TOR1 (second series), stronger effect = lower value 0.964 | [4] 1.01 | locus YKL048C, strain ELM1, stronger effect = lower value 0.94 | locus YKL067W, strain YNK1, stronger effect = lower value 0.983 | locus YKL101W, strain HSL1, stronger effect = lower value 0.957 | locus YKL193C, strain SDS22, stronger effect = lower value 0.971 | locus YKL203C, strain TOR2, stronger effect = lower value 1.01 | [5] 0.982 | locus YLR133W, strain CKI1, stronger effect = lower value 0.993 | locus YLR403W, strain SFP1, stronger effect = lower value 0.916 | locus YML070W, strain DAK1, stronger effect = lower value 0.956 | locus YMR001C, strain CDC5, stronger effect = lower value 0.984 | locus YMR205C, strain PFK2 (second series), stronger effect = lower value 1 | locus YMR277W, strain FCP1, stronger effect = lower value 0.975 | locus YNL006W, strain LST8, stronger effect = lower value 0.989 | locus YNL020C, strain ARK1, stronger effect = lower value 0.992 | locus YNL161W, strain CBK1, stronger effect = lower value 0.986 | [6] 1 | locus YNL207W, strain RIO2, stronger effect = lower value 0.975 | locus YNL222W, strain SSU72, stronger effect = lower value 0.995 | locus YNL307C, strain MCK1 (second series), stronger effect = lower value 0.82 | locus YOL078W, strain AVO1, stronger effect = lower value 0.971 | locus YOL136C, strain PFK27, stronger effect = lower value 0.965 | locus YOR061W, strain CKA2, stronger effect = lower value 0.874 | locus YOR119C, strain RIO1, stronger effect = lower value 1 | [7] 0.996 | locus YOR329C, strain SCD5, stronger effect = lower value 0.975 | locus YPL031C, strain PHO85, stronger effect = lower value 0.96 | locus YPL153C, strain RAD53, stronger effect = lower value 0.97 | locus YPL204W, strain HRR25, stronger effect = lower value 0.951 | locus YPL209C, strain IPL1, stronger effect = lower value 0.98 | locus YPR025C, strain CCL1, stronger effect = lower value 0.979 | locus YPR106W, strain ISR1, stronger effect = lower value 0.976 | locus YPR111W, strain DBF20, stronger effect = lower value 0.979 | strain NNK1, stronger effect = lower value 0.978 | strain TSCII, stronger effect = lower value 0.981
active: [8] 1.16 [resistant]
